Assay results as given in PubChem BioAssay AID686928 (Broad Institute, 2013).
Measured potencies and affinities stand elsewhere. The source made the active and inactive calls. The rule behind the calls is not given here.

Test: HeLa cell cytotoxicity, dose response, cytotoxicity control, 24 h, plate reader, dry powder (AID 686928)
Details: series mostly up to 80 µM

SMILES | outcome
Cc1cc(F)c2cc3c(NC(=O)c4ccco4)nn(C)c3nc2c1 | inactive
O=C(Nc1nnc(-c2ccc3c(c2)OCCO3)o1)C1CCCCC1 | inactive
COc1ccc(-c2nnc(NC(=O)C3CCCCC3)o2)cc1 | inactive
NC(=O)c1ccccc1Nc1cccc(Cl)c1 | inactive
COc1ccc(-c2nnc(NC(C)=O)o2)cc1 | inactive
O=C(Nc1nnc(-c2ccc3c(c2)CCCC3)o1)C1CCC1 | inactive
CCn1nnnc1NCc1ccc(C(C)C)cc1 | inactive
O=c1ncn(-c2ccc(Cl)cc2)c2ccccc12 | inactive
O=C(O)c1ccccc1Nc1cccc(Cl)c1 | inactive
Cn1ccc(NC(=O)c2ccco2)n1 | inactive
O=c1[nH]cnc2ccccc12 | inactive
Cn1nc(NC(=O)c2ccco2)c2ccccc21 | inactive
O=C(Nc1nnc(-c2cccnc2)o1)C1CCC1 | inactive
Cn1nc(NC(=O)c2ccco2)c2cc3ccccc3nc21 | inactive
CN(C)/C=N/c1nnc(-c2ccc3c(c2)OCCO3)o1 | inactive
Cc1cccc(-n2cnc(=O)c3ccccc32)c1 | inactive
COc1ccccc1-c1nnc(NC(=O)C2CCCCC2)o1 | inactive
COc1ccc(S(=O)(=O)Nc2nnc(-c3ccc4c(c3)OCCO4)o2)cc1 | inactive
O=C(Cc1ccc(-c2ccccc2)cc1)NC1CCC1 | inactive
O=c1nc(Cc2ccccc2)n(-c2cccc(Cl)c2)c2ccccc12 | inactive
Cc1ccc2cc3c(NC(=O)c4ccccn4)nn(C)c3nc2c1 | inactive
O=c1ncn(Cc2ccc(Cl)cc2)c2ccccc12 | inactive
O=C(Cc1ccc(-c2ccccc2)cc1)N[C@@H]1CCOC1 (racemic) | inactive
